# Screening data (PubChem BioAssay)
# Sampled rows, rich in hits. Any-hit rate of the full collection: about 2.7%.
# A549 tox: A549 cytotoxicity, counter-screen for Nrf2 inhibitors; A549 ARE-Fluc cells, CellTiter-Fluor viability, 18-24 h; Potency, µM (series often up to 46 µM), actives largely listed as inhibitors; 390,000 tested, 0.16% active; AID 504648
#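 A549 ARE-Fluc cells in 5% FBS OPTI-MEM, 5000 cells/well, rested 2 h then exposed to compounds in concentration-response for 18-24 h at 37 °C. Viability by CellTiter-Fluor fluorescence (Ex 405/Em 525) after 30 min; luciferase luminescence (BugLite, 15 min, RT) read afterwards.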
# IDH1 R132H inh: inhibitors of human mutant IDH1 R132H; O75874; IDH1-R132H enzyme, NADPH consumption, diaphorase/resazurin fluorescence; Potency, µM (top dose mostly 76.6 µM), hits mostly inhibitors; 390,000 tested, 0.093% active; also: nearly all actives have a fitted effect of over 65% in size
#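 IDH1-R132H (0.5 ug/mL) preincubated 30 min with compound, then NADPH (0.016 mM) and alpha-KG (2 mM) added; 80 min at RT, pH 7.5. Remaining NADPH coupled via diaphorase/resazurin to fluorescence (540/590 nm); concentration-response curves normalized to no-enzyme control.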
# LDHA inh: LDHA (human) enzyme inhibition | P00338 | purified LDHA, NADH/diaphorase-resazurin fluorescence; stronger effect = lower value | activity change, % (values are at about 110 or 230 µM) | 480,000 tested, 0.15% active | AID 1347041; in the data active = activity change below about -30%; inconclusive = mostly about -25% to -30%
#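 Human LDH5 at 2 nM final in Tris HCl pH 7.4 with 0.06 mM NADH and 0.2 mM pyruvate, reacted 5 minutes at room temperature. Remaining NADH coupled via diaphorase/resazurin; resorufin fluorescence read at 0 and 20 minutes, normalized to enzyme-free and DMSO wells.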
# Nrf2 block: Nrf2 pathway inhibition. 360,000 tested, 2.1% active. A549 ARE-Fluc reporter, luciferase luminescence, 18-24 h. AID 504444. Potency, µM (top dose mostly 46 µM), actives largely listed as inhibitors; also: nearly all actives have a fitted effect of over 60% in size
#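 A549 ARE_Fluc cells (5000/well, 5% FBS OPTI-MEM) pre-incubated 2 h, then treated with compounds 18-24 h at 37C/5% CO2 in concentration-response. CellTiter-Fluor viability read first; BugLite luciferase luminescence after 15 min at room temperature gives Nrf2 activity.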
# ALOX12 inh: inhibitors of human 12S-lipoxygenase ALOX12. P18054. purified 12hLO, xylenol orange hydroperoxide absorbance. Potency, µM (doses to about 108 µM), actives largely listed as inhibitors. 580,000 tested, 1.1% active. AID 1671190
# Target sequence (P18054 whole entry, looked up): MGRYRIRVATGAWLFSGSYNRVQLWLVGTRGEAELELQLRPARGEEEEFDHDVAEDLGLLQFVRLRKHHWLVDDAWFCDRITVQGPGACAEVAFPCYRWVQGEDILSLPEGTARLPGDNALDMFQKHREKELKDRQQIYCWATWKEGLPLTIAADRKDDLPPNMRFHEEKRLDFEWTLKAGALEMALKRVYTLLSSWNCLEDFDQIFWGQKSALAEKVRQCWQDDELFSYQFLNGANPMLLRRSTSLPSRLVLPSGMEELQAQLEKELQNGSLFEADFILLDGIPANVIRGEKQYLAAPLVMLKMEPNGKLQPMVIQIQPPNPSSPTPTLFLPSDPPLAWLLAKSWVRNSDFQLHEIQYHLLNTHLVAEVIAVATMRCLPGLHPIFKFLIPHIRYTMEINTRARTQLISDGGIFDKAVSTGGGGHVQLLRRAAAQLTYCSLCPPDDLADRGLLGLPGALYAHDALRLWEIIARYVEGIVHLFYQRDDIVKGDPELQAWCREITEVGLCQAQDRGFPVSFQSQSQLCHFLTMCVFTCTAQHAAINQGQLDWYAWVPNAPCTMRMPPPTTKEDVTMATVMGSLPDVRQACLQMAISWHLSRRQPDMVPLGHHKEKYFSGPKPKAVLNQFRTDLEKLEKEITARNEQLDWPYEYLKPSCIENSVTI
#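 Purified human 12hLO at 150 nM in 25 mM Hepes, 0.01% Triton X-100, pH 7.0, preincubated 15 min at room temperature with compound. Reaction started with 40 uM arachidonic acid, 30 min at room temperature. Hydroperoxide measured by Fe-xylenol orange, 573/405 nm absorbance ratio.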
# Nrf2 activator: Nrf2 pathway activation | 410,000 tested, 0.31% active | AREc32 ARE-luciferase reporter (MCF7-derived line), luminescence, 24 h | AID 624171 | Potency, µM (titrated, usually from 46.1 µM), actives largely listed as activators; also: nearly all actives have a fitted effect of over 65% in size
#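 Each well held 1000 AREc32 cells, which were incubated with compound for 24 hr at 37 deg C after overnight attachment, and ARE reporter activity was quantified by firefly luciferase luminescence.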
# Hits are given with their value; - = inactive; ? = inconclusive; . = no result given; ! = not active in a repeat. Unless noted, calls follow the shape of the dose curve; as a rule, active = well fitted curve in the direction sought with a large enough effect; inconclusive = small, poorly fitted or top-dose-only effect, or another doubt; inactive = no such curve, though single readings can be large; an effect the other way counts as inactive or inconclusive.
SMILES,A549 tox,IDH1 R132H inh,LDHA inh,Nrf2 block,ALOX12 inh,Nrf2 activator
O=C(Nc1cccnc1)Nc1ccc(Br)cc1Cl,-,-,-,?,16µM,-
O=C(Cc1ccc(Br)cc1)Nc1cc(Cl)ccc1C(=O)O,.,.,-,.,?,.
COc1ccccc1-c1cc(C(=O)Nc2c(C)nn(Cc3ccc(Cl)cc3)c2C)no1,?,-,-,18µM,?,-
Nc1c(C(O)(C(F)(F)F)C(F)(F)F)cc(C(O)(C(F)(F)F)C(F)(F)F)c2ccccc12,?,-,-,15µM,.,-
O=C(c1ccc(F)c(F)c1)N1CCN(Cc2nnnn2C2CC2)CC1,.,.,-,.,-,.
CC1=C(Cc2cc3ccc(=O)oc3cc2O)CC(C)(C)CC1,.,.,-,.,6.31µM,.
CN(CCCN1c2ccccc2CCc2ccccc21)C(=O)[C@H]1CCC[C@@H](O)C1,.,.,.,.,-,.
CCn1c(CSc2nc3ccccc3[nH]2)nc2cc(C(=O)O)ccc21,-,-,-30,-,-,-
CC(=O)Nc1cccc(C(=O)OCC(=O)NCc2cccs2)c1,.,.,-,.,-,.
COc1ccc(OC)c(-c2nc3c(c(=O)[nH]2)Cc2ccccc2O3)c1,.,.,-,.,?,.
O=C(c1ccc(S(=O)(=O)Cc2cc(F)ccc2F)c([N+](=O)[O-])c1)N1CCCC1,-,-,-,?,-,8.9µM
COc1ccc(/C=C/c2ccc3ccccc3n2)cc1O,.,.,-,.,?,.
COc1ccc(-c2nc(CC(=O)NC3CCN(Cc4ccccc4)C3)cs2)cc1OC (stereo not given),.,.,-,.,-,.
O=C(COc1ccc(C(=O)c2ccccc2)cc1)Nc1cccnc1,?,-,-,23µM,-,-
COC(=O)c1cc(COC(=O)c2cccnc2SC)oc1C,-,-,-,-,39.8µM,-
COc1ccccc1N1CCN(C(C)C(=O)N2CC(C)OC(C)C2)CC1 (stereo not given),-,-,-39.4,-,?,-
Cc1cccc(NC(=O)CSCc2cc(=O)n3oc(C)cc3n2)c1,.,.,-,.,-,.
O=[N+]([O-])c1cc(S(=O)(=O)Nc2ccc(Cl)cc2)ccc1N/N=C/c1ccncc1,-,-,-,?,-,-
CCOC(=O)C1=C(CN2CCN(C(=O)c3ccco3)CC2)NC(=O)NC1c1ccc(OC)cc1 (stereo not given),-,-,-,?,-,-
Cc1cccc(C(=O)NNC(=O)c2ccc3ccccc3c2)c1,-,-,-38,-,-,-
Cc1ccc(S(=O)(=O)N2[C@@H](c3ccc(Br)cc3)C(C(=O)O)=CC[C@H]2c2ccc(Cl)c(Cl)c2)cc1,-,-,-,26µM,-,-
CN(Cc1ccccc1)C(=O)c1ccccc1C(=O)OCC(=O)C(C)(C)C,.,.,-,.,-,.
CCCOc1cccc(C(=O)NC(=S)Nc2cccc(C(F)(F)F)c2)c1,-,-,-,?,?,-
COc1ccccc1Nc1c2ccccc2nc2ccccc12,?,-,-,14.6µM,-,-
CC1CCCCC12NC(=S)N(c1ccccc1)N2 (stereo not given),-,-,-,-,5.01µM,-
SMILES,A549 tox,IDH1 R132H inh,LDHA inh,Nrf2 block,ALOX12 inh,Nrf2 activator
O=[N+]([O-])c1ccc(Cl)cc1N/N=C/c1ccncc1,-,-,-,-,-,1µM
Cc1ccc(NC(=O)CSc2nnc(-c3cccnc3)s2)cc1,-,-,-,-,-,-
COc1ccc(C2CC(=O)C(CS(=O)(=O)c3ccccc3)C(=O)C2)cc1 (stereo not given),-,-,-,-,-,-
CCc1ccc(C(=O)c2sc(Nc3cccc(SC)c3)nc2N)cc1,.,.,-,.,?,.
CCc1cc2c(-c3ccccc3)cc(=O)oc2cc1OC(C)C(C)=O (stereo not given),-,-,-,6.5µM,-,-
Cn1c(-c2ccccc2)cnc1NCc1ccccc1,-,-,-,-,?,-
COc1ccccc1OCC(=O)NNc1c2ccccc2nc2ccccc12,?,-,-,20.6µM,-,-
N=c1oc2cc(O)ccc2cc1C(=O)Nc1ccc(Br)cc1,-,-,-,21µM,?,-
COc1ccc(Nc2nc3c(S(=O)(=O)c4ccccc4)nnn3c3ccc(Cl)cc23)cc1,?,-,-,?,?,-
S=C1NC(c2cccs2)=CC(c2ccc(Br)cc2)N1 (stereo not given),-,-,-,-,39.8µM,-
CCC(=O)Nc1ccc2c(c1)nc(CCn1ccnc1C)n2C,.,.,-,.,?,.
CCCn1c(C)cnc1CC1CCN(C(=O)CC2CCCC2)C1 (stereo not given),.,.,.,.,-,.
CCc1cc2c(=O)c(-c3nc(C)cs3)coc2cc1OC(C)C(=O)NCCO (stereo not given),-,-,-,13µM,-,-
Cc1cc(C(=O)OCC(=O)c2cccc3ccccc23)c2ccccc2n1,.,.,-35.4,.,-,.
COc1ccccc1-c1nc(-c2cc3cccc(OC)c3oc2=O)cs1,.,.,-,.,?,.
CCCN(CCC)c1nc(-c2ccccn2)nc2ccccc12,-,-,-,18µM,-,-
COc1cccc(C(=O)c2sc(Nc3ccc(F)cc3)nc2N)c1,.,.,-,.,?,.
CCCn1nc(C)cc1CN(C)c1ccc(NC(=O)c2ccc(OC)cc2)cc1C(=O)O,.,.,-,.,4.5µM,.
COc1ccc(C(=O)/C=C2\Sc3ccccc3N2C)cc1,-,-,-,?,-,-
O=C(Cn1cnc2ccccc21)N/N=C/C(Br)=C/c1ccccc1,-,-,-,-,-,7.1µM
Cc1cccc(C)c1NC(=O)CCl,.,.,-,.,-,.
CCc1ccc(S(=O)(=O)Nc2ccc3nc(N4CCN(CCC#N)CC4)cc(C(=O)O)c3c2)cc1,.,.,-,.,11µM,.
CC(=O)Oc1c(I)cc(I)cc1C(=O)Nc1ccc(Cl)cc1,?,-,-,23.1µM,-,-
CCc1cccc(C)c1NC(=O)c1cnn(-c2ccc(OC)cc2)c1C1CCN(C(=O)OC(C)(C)C)CC1,-,-,-,23µM,-,-
